Experimental findings from PubChem BioAssay (EPA / NIEHS) are described below.

Read-out in test [1]: Interleukin-1 alpha (IL1a), IL1A (gene 3552)
Briefly: BSK_LPS_IL1a: BioMAP Diversity Plus: LPS Assay for Interleukin-1 alpha (IL1a) Biomarker Activity (AID 2283080). As to conditions: primary human HUVEC with PBMC; actives raise or lower the signal. The method in brief: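 Measured: IL-1 alpha via ELISA at 24 h in LPS-activated human umbilical vein endothelium–PBMC co-culture. Baseline: DMSO, bidirectional fitting.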

Read-out in test [2]: Monocyte Chemoattractant Protein-1 (MCP1), CCL2 (gene 6347)
Briefly: BSK_LPS_MCP1: BioMAP Diversity Plus: LPS Assay for Monocyte Chemoattractant Protein-1 (MCP1) Biomarker Activity (AID 2283081). Particulars: primary human HUVEC with PBMC; actives raise or lower the signal. The method, boiled down:
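LPS-stimulated HUVEC/PBMC co-culture; chemical, 24 h; MCP-1 by ELISA; bidirectional fit vs DMSO; cytotoxicity via SRB (0.1% stain, 10% TCA fix, 560 nm) in parallel wells.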

The nature of test [3]: BSK_LPS_PGE2: BioMAP Diversity Plus: LPS Assay for Prostaglandin E2 (PGE2) Biomarker Activity (AID 2283082). As to conditions: primary human HUVEC with PBMC; actives raise or lower the signal. The method in brief: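 ELISA read-out of PGE2 from human umbilical vein endothelial cells co-cultured with peripheral blood mononuclear cells under LPS, 24 h post-dose. Gain or loss of signal scored relative to DMSO baseline.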

Read-out in test [4]: Macrophage colony-stimulating factor (MCSF), CSF1 (gene 1435)
Put plainly: BSK_LPS_MCSF: BioMAP Diversity Plus: LPS Assay for Macrophage colony-stimulating factor (MCSF) Biomarker Activity (AID 2283083). As to conditions: primary human HUVEC with PBMC; actives raise or lower the signal. The method in brief: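 Compound is added to a human vascular primary co-culture of umbilical vein endothelium and blood mononuclear cells. After 24 h, M-CSF is quantified by ELISA. Signal changes are fitted in both directions against DMSO.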

Read-out in test [5]: Tissue Factor, F3 (gene 2152)
Briefly: BSK_LPS_TissueFactor: BioMAP Diversity Plus: LPS Assay for Tissue Factor Biomarker Activity (AID 2283084). Particulars: primary human HUVEC with PBMC; actives raise or lower the signal. The method, boiled down:
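In this co-culture system of umbilical vein endothelium with PBMC, stimulated with LPS, cell-surface CD142 is detected by ELISA at 24 h. Endpoint values derive from bidirectional fitting, DMSO serving as baseline.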

Read-out in test [6]: Tumor necrosis factor (Homo sapiens) (UniProt P01375)
Briefly: BSK_LPS_TNFa: BioMAP Diversity Plus: LPS Assay for Tumour Necrosis Factor alpha (TNFa) Biomarker Activity (AID 2283085).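 For AC50: TNFa protein level quantified by ELISA in the co-culture.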 Particulars: primary human HUVEC with PBMC; actives raise or lower the signal. The method in brief: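 HUVEC/PBMC co-culture, LPS-stimulated; 24 h post-dose; TNFa by ELISA; gain or loss of signal fitted bidirectionally vs DMSO baseline.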

Read-out in test [7]: Vascular cell adhesion molecule 1 (VCAM1), VCAM1 (gene 7412)
Briefly: BSK_LPS_VCAM1: BioMAP Diversity Plus: LPS Assay for Vascular cell adhesion molecule 1 (VCAM1) Biomarker Activity (AID 2283086). As to conditions: primary human HUVEC with PBMC; actives raise or lower the signal. The method, boiled down:
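ELISA read-out of VCAM-1 at 24 h post-dosing in an LPS-driven HUVEC/PBMC primary human co-culture; gain or loss of signal fitted bidirectionally against DMSO baseline. Cytotoxicity tracked in parallel cultures by SRB total-protein staining.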

Read-out in the next test: CD38, CD38 (gene 952)
Briefly: BSK_SAg_CD38: BioMAP Diversity Plus: SAg Assay for CD38 Biomarker Activity (AID 2283087). Particulars: primary human HUVEC with PBMC; actives raise or lower the signal. The method, boiled down:
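Measures CD38 on a human endothelial/PBMC co-culture driven by SEB and TSST-1, 24 h after compound exposure, using ELISA with fluorescence detection; DMSO defines baseline for bidirectional curve fitting.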

Read-out in another test: CD40, CD40 (gene 958)
Briefly: BSK_SAg_CD40: BioMAP Diversity Plus: SAg Assay for CD40 Biomarker Activity (AID 2283088). Particulars: primary human HUVEC with PBMC; actives raise or lower the signal. The method, boiled down:
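Fluorescence ELISA read-out of CD40 from umbilical vein endothelium plus peripheral blood mononuclear cells, sampled 24 h after dosing. Values come from bidirectional curve fitting with DMSO as baseline.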

Read-out in a further test: CD69, CD69 (gene 969)
Briefly: BSK_SAg_CD69: BioMAP Diversity Plus: SAg Assay for CD69 Biomarker Activity (AID 2283089).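 For AC50: cell surface CD69 protein quantified by ELISA with fluorescence detection.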 As to conditions: primary human HUVEC with PBMC; actives raise or lower the signal. The method, boiled down: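 HUVEC co-cultured with PBMC were dosed with chemical, and CD69 was measured by ELISA with fluorescence read-out 24 h later. Bidirectional curve fitting used DMSO as negative control and activity baseline.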

Read-out in test [8]: Monocyte Chemoattractant Protein-1 (MCP1), CCL2 (gene 6347)
Briefly: BSK_SAg_MCP1: BioMAP Diversity Plus: SAg Assay for Monocyte Chemoattractant Protein-1 (MCP1) Biomarker Activity (AID 2283090). Particulars: primary human HUVEC with PBMC; actives raise or lower the signal. The method in brief: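 Values derive from bidirectional fitting of ELISA-measured MCP1 against DMSO controls. Readings were taken 24 h after dosing human vascular endothelial cells co-cultured with peripheral blood mononuclear cells under superantigen stimulation.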

Read-out in test [9]: E-selectin (Homo sapiens) (UniProt P16581)
Put plainly: BSK_SAg_Eselectin: BioMAP Diversity Plus: SAg Assay for Eselectin Biomarker Activity (AID 2283091). As to conditions: primary human HUVEC with PBMC; actives raise or lower the signal. The method in brief:
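Primary human endothelial cells and peripheral blood mononuclear cells were co-cultured and exposed to chemical for 24 hours. E-selectin levels were then quantified by ELISA, with bidirectional curve fitting normalised to DMSO controls.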

Read-out in test [10]: Monokine induced gamma interferon (MIG), CXCL9 (gene 4283)
Put plainly: BSK_SAg_MIG: BioMAP Diversity Plus: SAg Assay for Monokine induced gamma interferon (MIG) Biomarker Activity (AID 2283092). As to conditions: primary human HUVEC with PBMC; actives raise or lower the signal. The method, boiled down: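 HUVEC plus human PBMC co-culture, chemicals dosed and MIG (CXCL9) quantified by ELISA at 24 h. Bidirectional curve fitting against DMSO as negative control and baseline, so both gain and loss of signal count as activity.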

Test [11] in a line: BSK_SAg_PBMCCytotoxicity: PBMC Cytotoxicity Assessment in the BioMAP Diversity Plus: SAg Assay (AID 2283093).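 For AC50: PBMC superantigen activated with SEB plus TSST-1 one hour after compound addition.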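 Note: fitted both ways against DMSO so a hit may be loss or gain of signal.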 Particulars: primary human HUVEC with PBMC. The method in brief:
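PBMC viability by Alamar Blue reduction, fluorescence read at 546/580 nm after 6 h dye exposure. Cells were dosed 1 h before SEB plus TSST-1 activation (20 ng/mL final each), then held 90 h; endothelial/PBMC human co-culture.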

Read-out in test [12]: Interleukin-8 (IL8), CXCL8 (gene 3576)
Briefly: BSK_SAg_IL8: BioMAP Diversity Plus: SAg Assay for Interleukin-8 (IL8) Biomarker Activity (AID 2283094). As to conditions: primary human HUVEC with PBMC; actives raise or lower the signal. The method in brief: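 HUVEC/PBMC co-culture, 24 h post-dose; IL-8 by ELISA. Gain or loss of signal fitted bidirectionally vs DMSO baseline.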

The nature of test [13]: BSK_SAg_Proliferation: Cell Proliferation Assessment in the BioMAP Diversity Plus: SAg Assay (AID 2283095).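 Note: relative cell number as total protein by SRB absorbance in sub-confluent culture.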 Particulars: primary human HUVEC with PBMC. The method in brief:
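HUVEC/PBMC co-culture, 96-well. TCA-fixed (10%), 0.1% SRB stain, A560 at 96 h. Protein content used as viability readout; bidirectional fitting vs DMSO control.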

A short description of test [14]: BSK_SAg_SRB: Viability Assessment in the BioMAP Diversity Plus: SAg Assay (AID 2283096).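 Note: cells read one day after compound addition; hits may be either gain or loss of signal compared with DMSO.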 As to conditions: primary human HUVEC with PBMC. The method in brief: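 Compounds were added to a human vascular co-culture of umbilical vein endothelium and PBMC. After 24 h, parallel cultures were fixed with 10% TCA, stained with 0.1% sulforhodamine B and read at 560 nm. Gain or loss of signal was fitted relative to DMSO.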

The source made the active and inactive calls. Rule for the calls: active = hit-call score of the fitted dose curve at least 0.9, where 1 is the maximum; inactive = score below 0.9.

E-selectin (Homo sapiens), sequence (P16581 whole entry, looked up): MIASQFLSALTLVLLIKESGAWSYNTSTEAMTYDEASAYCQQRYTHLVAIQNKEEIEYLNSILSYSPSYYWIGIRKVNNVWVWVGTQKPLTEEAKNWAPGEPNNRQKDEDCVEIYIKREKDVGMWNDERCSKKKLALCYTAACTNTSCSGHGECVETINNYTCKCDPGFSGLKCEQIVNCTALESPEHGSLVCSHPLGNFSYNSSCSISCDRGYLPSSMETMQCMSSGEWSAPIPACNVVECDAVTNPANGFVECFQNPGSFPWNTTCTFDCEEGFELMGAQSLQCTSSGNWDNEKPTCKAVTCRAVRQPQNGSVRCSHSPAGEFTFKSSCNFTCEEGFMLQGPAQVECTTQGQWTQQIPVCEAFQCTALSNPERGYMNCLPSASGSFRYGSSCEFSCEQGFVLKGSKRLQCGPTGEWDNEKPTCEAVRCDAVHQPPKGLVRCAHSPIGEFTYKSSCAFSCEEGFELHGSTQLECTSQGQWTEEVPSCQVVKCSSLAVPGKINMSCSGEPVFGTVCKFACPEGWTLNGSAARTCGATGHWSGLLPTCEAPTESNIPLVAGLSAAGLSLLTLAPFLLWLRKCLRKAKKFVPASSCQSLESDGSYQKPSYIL
Tumor necrosis factor (Homo sapiens), sequence (P01375 whole entry, looked up): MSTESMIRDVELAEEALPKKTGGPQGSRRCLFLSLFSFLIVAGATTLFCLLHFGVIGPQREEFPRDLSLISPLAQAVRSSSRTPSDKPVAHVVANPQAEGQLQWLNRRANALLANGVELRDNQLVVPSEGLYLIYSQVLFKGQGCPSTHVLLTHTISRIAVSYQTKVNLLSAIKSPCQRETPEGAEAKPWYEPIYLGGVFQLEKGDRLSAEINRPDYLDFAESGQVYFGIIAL

`COc1cc(OC)nc(NC(=O)NS(=O)(=O)c2cc(NC=O)ccc2C(=O)N(C)C)n1`: the result in test [1], in test [2], in test [3], in test [4], in [5] and in test [6] was inactive. For the same compound, the outcome in test [7] was “inactive”; in the test with CD38, CD38 (gene 952), “inactive”; with CD40, CD40 (gene 958), “inactive”; with CD69, CD69 (gene 969), “inactive”; in [8], “inactive”; in [9], “inactive”. In addition, the result in [10], in test [11], in test [12], in test [13] and in [14] was inactive.
For `Cc1[nH]c(=O)n(C(C)(C)C)c(=O)c1Cl`, the result in test [1], in [2], in [3], in test [4], in [5] and in test [6] was inactive. Moreover, the outcome was “inactive” in [7]; “inactive” with CD38, CD38 (gene 952); “inactive” in the test with CD40, CD40 (gene 958); “inactive” in test [10]; “inactive” in test [14]. Further, the AC50 with CD69, CD69 (gene 969) was 3.68 µM (active); in test [8] it was 5.42 µM (active); in [9], 20 µM (active); in test [11], 9.4 µM (active); in test [12], 9.86 µM (active); in [13] it was 16 µM (active).
For `CNC(=O)Oc1cccc(N=CN(C)C)c1`, the outcome in test [1] is “inactive”; in test [2], “inactive”; in [3] it was “inactive”; in test [4], “inactive”; in test [6], “inactive”; with CD69, CD69 (gene 969), “inactive”. The result in test [8], in [10], in test [11], in test [12] and in test [14] was inactive. Moreover, the concentration at half-maximal activity (AC50) was 26.5 µM (active) in [5]; 17.4 µM (active) in test [7]; 33 µM (active) in the test with CD38, CD38 (gene 952); 34.6 µM (active) with CD40, CD40 (gene 958); 18.7 µM (active) in [9]; 17.9 µM (active) in test [13].
Turning to `Cc1cc(C)nc(NC(=O)NS(=O)(=O)c2ccccc2C(=O)OC2COC2)n1`, the result in test [1], in [2], in test [3], in test [5], in test [6] and in test [7] was inactive. Besides, the outcome with CD38, CD38 (gene 952) was “inactive”; with CD40, CD40 (gene 958) it was “inactive”; in the test with CD69, CD69 (gene 969), “inactive”; in test [8] it was “inactive”; in [9], “inactive”; in [10], “inactive”. Moreover, the result in [11], in test [12], in [13] and in test [14] was inactive. In addition, in [4], the AC50 was 0.331 µM (active).
For the compound `O=C(NC(=O)c1c(F)cccc1F)Nc1ccc(OC(F)(F)C(F)OC(F)(F)F)c(Cl)c1` (configuration not stated), the outcome in test [1], in [2], in test [3], in test [4], in test [5] and in test [6] was inactive. In addition, the outcome is “inactive” in test [7]; “inactive” in the test with CD40, CD40 (gene 958); “inactive” in the test with CD69, CD69 (gene 969); “inactive” in [10]; “inactive” in [12]; “inactive” in test [14]. In addition, the AC50 is 16.3 µM (active) with CD38, CD38 (gene 952); 32.2 µM (active) in [8]; 9.18 µM (active) in test [9]; 8.44 µM (active) in test [11]; 9.75 µM (active) in test [13].
Regarding `CC(C)N(C(=O)COc1nnc(C(F)(F)F)s1)c1ccc(F)cc1`, the outcome in test [1], in test [2], in [3], in test [4], in [5] and in test [7] was inactive. For the same compound, the outcome in the test with CD38, CD38 (gene 952) was “inactive”; in the test with CD40, CD40 (gene 958) it was “inactive”; with CD69, CD69 (gene 969), “inactive”; in test [8], “inactive”; in test [9], “inactive”; in test [10] it was “inactive”. Also, the outcome in test [11], in test [12] and in [14] was inactive. The results for the AC50 in test [6] and in test [13] were 12.6 µM (active) and 15.8 µM (active), respectively.

What is called AC50 is the concentration giving half of the maximal activity seen.
